HP1b chromo inh: blocks HP1-beta chromodomain binding to methylated histone tails; AlphaScreen HP1-beta / biotin-H3K9me3 peptide binding; P83916; hit rate 0.56% among 390,000; AID 540317; Potency, µM (doses to about 114 µM), for inactives: at the top dose activity change, negative = inhibition, hits mostly inhibitors; further: nearly all actives have a fitted effect of over 70% in size
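Compound inhibition of the preformed complex between 50 nM HP1-beta and 50 nM biotinylated H3K9me3 peptide was read by AlphaScreen. Buffer was PBS pH 7.4 with 0.01% Tween-20. Incubations ran 30 min at room temperature, with 10 ug/mL donor/acceptor beads.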
GLS inhibitor: inhibitors of human glutaminase (GLS) | O94925 | GLS enzymatic activity, qHTS titration | Potency, µM (top dose mostly 45.5 µM), inactives show at the highest dose activity change, negative = inhibition, most hits filed as inhibitors | hit rate 0.21% among 410,000 | AID 624170; further: on the % scale 0 is the no-effect control and ±100 the full control effect
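Enzyme dispensed in phosphate buffer (45 mM, pH 8.2, 0.02% Tween-20), compounds pinned in, then 1 mM L-glutamine solution and the glutamate oxidase–HRP–Amplex Red mix added; fluorescence read immediately and again after 30 min at room temperature.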
BAZ2B block: inhibitors of human BAZ2B bromodomain | AlphaScreen BAZ2B-H3K14Ac peptide displacement | hit rate 4.4% among 360,000 | Potency, µM (titrated, usually from 114 µM), inactives show top-dose activity change, negative = inhibition, usual class: inhibitors | Q9UIF8; further: on the % scale 0 is the no-effect control and ±100 the full control effect; nearly all actives have a fitted effect of over 60% in size
Target sequence (Q9UIF8 whole entry, looked up): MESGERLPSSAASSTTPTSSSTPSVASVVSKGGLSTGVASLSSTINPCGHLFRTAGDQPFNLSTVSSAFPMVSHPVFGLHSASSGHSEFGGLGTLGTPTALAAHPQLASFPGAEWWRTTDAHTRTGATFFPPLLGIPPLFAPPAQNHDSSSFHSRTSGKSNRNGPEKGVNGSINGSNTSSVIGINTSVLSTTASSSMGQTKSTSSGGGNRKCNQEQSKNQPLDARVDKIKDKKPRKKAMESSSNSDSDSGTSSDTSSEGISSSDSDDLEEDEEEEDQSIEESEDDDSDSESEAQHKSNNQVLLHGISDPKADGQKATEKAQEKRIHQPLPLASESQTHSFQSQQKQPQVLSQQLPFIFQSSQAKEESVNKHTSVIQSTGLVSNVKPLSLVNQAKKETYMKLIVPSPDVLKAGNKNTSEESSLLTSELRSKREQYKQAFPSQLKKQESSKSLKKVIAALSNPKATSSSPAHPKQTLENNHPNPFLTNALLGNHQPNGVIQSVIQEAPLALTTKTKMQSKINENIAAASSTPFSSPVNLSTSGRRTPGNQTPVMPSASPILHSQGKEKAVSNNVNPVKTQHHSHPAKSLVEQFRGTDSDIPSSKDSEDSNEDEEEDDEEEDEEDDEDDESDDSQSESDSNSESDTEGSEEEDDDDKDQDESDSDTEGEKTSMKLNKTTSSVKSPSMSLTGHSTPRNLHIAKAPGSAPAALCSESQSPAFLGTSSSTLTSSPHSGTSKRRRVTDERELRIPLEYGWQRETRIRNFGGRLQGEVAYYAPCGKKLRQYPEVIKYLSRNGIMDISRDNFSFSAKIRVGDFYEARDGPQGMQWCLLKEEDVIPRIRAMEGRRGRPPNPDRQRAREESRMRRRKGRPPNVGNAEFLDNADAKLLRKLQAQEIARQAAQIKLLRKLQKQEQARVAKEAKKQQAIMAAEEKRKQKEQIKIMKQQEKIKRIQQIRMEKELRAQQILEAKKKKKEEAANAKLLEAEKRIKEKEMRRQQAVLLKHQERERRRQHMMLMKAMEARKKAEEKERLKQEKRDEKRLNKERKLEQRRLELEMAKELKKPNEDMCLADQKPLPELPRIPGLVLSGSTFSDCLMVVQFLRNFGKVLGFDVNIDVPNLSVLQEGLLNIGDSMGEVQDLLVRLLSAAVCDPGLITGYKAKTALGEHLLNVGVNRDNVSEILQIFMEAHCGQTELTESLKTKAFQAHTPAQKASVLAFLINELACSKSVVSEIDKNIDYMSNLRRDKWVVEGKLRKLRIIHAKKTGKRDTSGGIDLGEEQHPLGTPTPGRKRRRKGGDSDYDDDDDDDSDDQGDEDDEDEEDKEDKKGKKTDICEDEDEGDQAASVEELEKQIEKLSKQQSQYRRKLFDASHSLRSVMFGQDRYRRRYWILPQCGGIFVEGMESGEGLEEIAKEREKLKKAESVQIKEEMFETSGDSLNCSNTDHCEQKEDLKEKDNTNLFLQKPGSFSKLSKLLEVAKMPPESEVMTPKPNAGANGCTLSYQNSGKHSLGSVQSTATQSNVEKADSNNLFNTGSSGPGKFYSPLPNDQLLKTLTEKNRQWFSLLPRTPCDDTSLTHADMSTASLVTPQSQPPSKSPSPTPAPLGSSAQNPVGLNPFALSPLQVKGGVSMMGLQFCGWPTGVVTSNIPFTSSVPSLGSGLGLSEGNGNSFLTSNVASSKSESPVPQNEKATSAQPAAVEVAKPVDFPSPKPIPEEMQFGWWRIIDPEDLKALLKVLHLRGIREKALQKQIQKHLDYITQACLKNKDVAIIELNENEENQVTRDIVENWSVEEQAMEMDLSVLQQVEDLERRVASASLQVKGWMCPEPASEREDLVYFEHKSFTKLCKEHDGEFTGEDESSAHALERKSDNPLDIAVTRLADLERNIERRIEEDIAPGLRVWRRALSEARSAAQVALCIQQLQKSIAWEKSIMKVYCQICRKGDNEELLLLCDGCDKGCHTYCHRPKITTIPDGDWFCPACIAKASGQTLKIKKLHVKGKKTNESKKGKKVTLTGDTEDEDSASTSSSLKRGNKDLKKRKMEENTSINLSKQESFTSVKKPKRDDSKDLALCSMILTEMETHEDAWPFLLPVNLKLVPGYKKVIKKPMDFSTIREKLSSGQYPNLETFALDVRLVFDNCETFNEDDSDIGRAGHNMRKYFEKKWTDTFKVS
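Compounds, titrated to a top concentration of 110 uM, were incubated 30 min at room temperature with preformed BAZ2B/acetyl-K14 H3 peptide complex (50 nM each). Proximity signal was measured by AlphaScreen after 20 min with beads.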
G9a block: G9a (human) methyltransferase inhibition; Q96KQ7; G9a H3K9 monomethylation, AlphaScreen, 2 h; Potency, µM (doses to about 102 µM), inactives show top-dose activity, negative = inhibition, usual class: inhibitors; hit rate 8.8% among 350,000; AID 504332; further: on the % scale 0 is the no-effect control and ±100 the full control effect; nearly all actives have a fitted effect of over 75% in size
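Chemiluminescent proximity detection of H3K9 monomethylation, read after 10 min bead incubation in the dark. Reaction: 20 nM G9a, 500 nM biotin-H3K9 peptide, 20 uM SAM cofactor, 2 h, room temperature, following 15 min enzyme-compound preincubation.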
JMJD2A Tudor inh: blocks the human JMJD2A Tudor domain; AlphaScreen JMJD2A-Tudor / H3K4me3 peptide binding; hit rate 4.4% among 390,000; O75164; AID 504339; Potency, µM (highest dose often 114 µM), inactives show at the highest dose activity change, negative = inhibition, most hits filed as inhibitors; further: on the % scale 0 is the no-effect control and ±100 the full control effect; nearly all actives have a fitted effect of over 50% in size
L3MBTL1 inh: inhibitors of human L3MBTL1 | Q9Y468 | Potency, µM (titrated, usually from 57.1 µM), inactives show top-dose activity, negative = inhibition, actives largely listed as inhibitors | hit rate 0.66% among 230,000 | AlphaScreen L3MBTL1–H3K9me1 peptide binding; further: on the % scale 0 is the no-effect control and ±100 the full control effect; nearly all actives have a fitted effect of over 60% in size
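AlphaScreen proximity signal between nickel-chelate acceptor and streptavidin donor beads (final 10 ug/mL) reports binding of 50 nM L3MBTL1 to 75 nM biotin-H3 K9me1 peptide; complex incubated with compounds 30 min at room temperature; cefsulodin titration as control.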
Active calls of the source: *; u = inconclusive; x = no result shown; [ ] = remark or other dose. Most compounds without a hit are left out; they make up all but 10% or so of the library. The call rests on the fitted dose curve; in most records, active means well fitted curve in the direction sought with a large enough effect; inconclusive means small, poorly fitted or top-dose-only effect, or another doubt; inactive means no such curve, though single readings can be large; an effect the other way counts as inactive or inconclusive. Potency means the concentration at half of the fitted maximal effect.

SMILES | HP1b chromo inh | GLS inhibitor | BAZ2B block | G9a block | JMJD2A Tudor inh | L3MBTL1 inh
Cc1cccc(N=N/C(=C\O)C(=O)c2ccc(Br)cc2)c1 | -9% | -2% | u | 11µM* | u | u
COc1ccccc1C(=O)Nc1ccc2c(c1)nc1n2CCN(C2CCCCC2)C1 | 6% | 20% | -20%[57.1 µM] | 32µM* | u | x
CC1=CC(C)=Nc2ccc(C)cc2N1 | 50% | 1% | -34% | 45µM* | -6% | x
Cc1ccc(OCC(=O)O/N=C(\N)Cc2ccc([N+](=O)[O-])cc2)cc1C | 26% | -8% | 0% | u | 1% | x
Cc1cc(C)c(C(=O)C(C)OC(=O)c2ccccn2)cc1C (stereo not given) | 9% | -2% | 79µM* | u | 50µM* | x
O=C(CNC(=O)/C=C/c1ccco1)N=Nc1c(O)[nH]c2ccccc12 | 39% | u | 56µM* | 35µM* | -4% | x
CCOc1cc(CN2CCCC(N3CCc4ccccc4C3)C2)ccc1O (stereo not given) | 33% | 4% | -6% | x | -14% | 6%
COc1ccc(C(=O)C[n+]2ccccc2C)cc1 | u | u | -3% | -6%[59 µM] | 25µM* | -9%
Cc1ccc(S(=O)(=O)c2nnn3c2nc(NCc2cccs2)c2sccc23)cc1C | 6% | 2% | -29% | 0%[59 µM] | -26% | x
Cc1ccc(OCCSc2nc3ccccc3n2CC(=O)NC(C)C)cc1 | 43% | 1% | -27% | -41%[59 µM] | -7% | x
CCCOc1ccc(NC(=O)CC2C(=O)N(c3ccccc3)C(=O)N2Cc2ccc(F)cc2)cc1 (stereo not given) | 11% | 0% | -8% | -11%[59 µM] | -14% | x
CCOc1ccc(CN(CCc2ccc3c(c2)OCO3)Cc2cc(OC)c(OC)cc2OC)cc1 | 11µM* | 0% | 28µM* | 2.8µM* | 8.9µM* | x
N#CC1=C2SCN(Cc3ccco3)CN2C(=O)CC1c1ccc(Cl)cc1 (stereo not given) | u | -15% | x | 1µM* | u | -6%
CCc1[nH]c(=O)[nH]c1C(C)S(=O)(=O)c1ccc(C)cc1 (stereo not given) | u | -6% | -19% | 1.6µM* | -27% | x
COc1ccc(NC(=O)CSc2ncccc2C(=O)O)cc1OC | 21% | 2% | 56µM* | u | -10% | x
COc1ccc(CC(=O)Nc2nnc3n2CCS3)cc1 | 17%[57 µM] | -2% | u | u | 56µM* | x
COc1ccccc1NCC(=O)N/N=C/c1cccnc1 | 22% | 0% | -8% | 23%[59 µM] | -34% | 20%
CC(OC(=O)CCCN=C1NS(=O)(=O)c2ccccc21)C(=O)N(C)c1ccccc1 (stereo not given) | 27% | 7% | 13% | 40µM* | 0% | -1%
Cc1ccsc1-c1n[nH]c(=S)n1CC(C)C | -8% | 9% | -29% | u | 8.9µM* | 2%
NC(=S)N/N=C1\CC(n2nnnc2-c2ccccc2)C2COC1O2 (stereo not given) | 40% | 3% | -18% | u | -14% | x
COc1cc([N+](=O)[O-])ccc1NC(=O)N1CCC2(CC1)Nc1ccccc1-n1cccc12 | -17%[57 µM] | u | u | u | u | x
CCC(=O)NC1Cc2ccccc2C(c2ccccc2)C1 (stereo not given) | x | x | x | 15%[59 µM] | x | x
S=c1[nH]c(-c2ccccc2)cn1/N=C/c1cccnc1 | 31% | -6% | -19% | 2.5µM* | 0.79µM* | x
COCCn1c(NC(=S)NC(=O)C2CC2)cc(=O)[nH]c1=O | 12% | -32% | u | u | 1µM* | -6%
Cc1ccc(CNC(=O)c2oc3ccc(S(=O)(=O)N4CCC(C)CC4)cc3c2C)cc1 | -26% | 1% | 4% | -4%[59 µM] | 3% | x
SMILES | HP1b chromo inh | GLS inhibitor | BAZ2B block | G9a block | JMJD2A Tudor inh | L3MBTL1 inh
COc1ccc(-c2nc3nc(C)cc(N4CCN(c5cccc(C(F)(F)F)c5)CC4)n3n2)cc1 | 13% | -3% | -4% | -33%[59 µM] | -16% | x
Oc1ccccc1N1CCN(CC(O)COCc2ccccc2Cl)CC1 (stereo not given) | u | 25% | 50µM* | 10µM* | 20µM* | -30%
Cc1ccccc1Cc1c(C)nc2nc(SCC(=O)N(C)c3ccccc3)nn2c1C | 21% | 0% | -14% | -26%[59 µM] | -22% | x
COc1ccc(C2CC(=O)Oc3c(C(CCN4CCOCC4)c4ccc5c(c4)OCO5)c(OC)cc(OC)c32)cc1 (stereo not given) | -28% | x | x | x | 56µM* | x
FC(F)(F)c1ccccc1NC(=S)N1CCCCCC1 | 51% | -5% | -1% | x | -11% | x
CCOC(=O)c1c(NC(C)=O)c2c3c(sc2n1Cc1cccc(Cl)c1)CCCC3 | 42% | -10% | -22% | 6%[59 µM] | -6% | x
CN(C(=O)N1CCN(c2ccccn2)CC1)c1ccccc1 | 22% | 8% | -5% | -32%[59 µM] | -6% | -1%
COc1ccc(C)cc1NCc1cccc(OC)c1OC | u | 4% | 45µM* | 7.9µM* | 6.3µM* | -9%
CCOC(=O)CNC(=O)CSc1nc2sc(C)c(C)c2c(=O)n1C | 6% | -13% | -26% | 45µM* | -25% | -5%
CCC(=O)N1CCc2cc(S(=O)(=O)NC(CC(C)C)C(=O)NCCc3ccccc3)ccc21 (stereo not given) | 25% | -1% | x | 20%[59 µM] | u | x
O=C(N/N=C/c1ccncc1)c1cccc(NC(=O)c2ccc(Cl)cc2)c1 | u | 1% | -4% | 16µM* | -29% | 23%
CN(C)CCn1c2c(c(SCC(=O)Nc3cccc4ccccc34)nc1=O)CCC2 | -5% | 2% | -5% | 12%[0.501 µM] | -14% | 3%
CC12COC3(C(=O)Nc4ccc(F)cc4)CC1CCC32C (stereo not given) | 61% | 2% | 3% | 9%[59 µM] | -7%[57.1 µM] | 10%
Cc1n[nH]c(=O)c2c(NC(=O)COC(=O)c3cc(F)cc(F)c3)oc(C)c12 | 46% | -10% | 1% | 45µM* | -19% | 1%
CCCC(CCC(=O)Nc1cc([N+](=O)[O-])ccc1O)C(=O)O (stereo not given) | -4% | 0% | 56µM* | u | -6% | u
O=C(Nc1ccc(Cl)c(Cl)c1)c1cc(S(=O)(=O)N2CCN(c3cccc(Cl)c3)CC2)ccc1F | -3% | 0% | 5% | -3%[59 µM] | -19% | x
O=C(Nc1ccc(N2CCN(C(=O)c3ccc(Cl)cc3)CC2)cc1)c1ccc2c(c1)OCCO2 | -1% | 10% | -10% | 79µM* | -32% | x
COc1ccc(NC(=O)CSc2nn3c(=O)c(C)nnc3s2)cc1 | 57% | -6% | -11% | 83% | u | x
Nc1nc(CSC(=S)N2CCN(c3ccccc3)CC2)nc(Nc2ccccc2)n1 | -16% | 16% | u | 45µM* | u | -26%
